{"source": "PubChem BioAssay (NCI)", "note": "Compounds without any hit were thinned out: in the full panel of roughly 79,000, 15% have a hit. A number with no mark means an inactive call. Calls of active or inactive are those of the source. No stated cut-off is given here; in the data, active means growth inhibition above about 70%; inactive means the rest.", "data": [{"test": "NCI Yeast Anticancer Drug Screen. Data for the rad18 strain (AID 177)", "settings": "S. cerevisiae rad18 mutant growth inhibition; at 3.7 µM; hits give high values", "outline": "(§1)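 Compounds are applied to a repair-deficient yeast strain, and growth is compared with that of vehicle-treated cultures to give percent inhibition.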", "values": [{"smiles": "COc1ccc2nc3cccc([N+](=O)[O-])c3c(NCCNCCN(C)C)c2c1", "growth inhibition": "-3%"}, {"smiles": "c1ccc([P+](CCN2Cc3ccccc3C2)(c2ccccc2)c2ccccc2)cc1", "growth inhibition": "71% (active)"}, {"smiles": "Cc1ccc(S(=O)(=O)NC(=O)C2C(=O)CC3(CCCCC3)CC2=O)cc1", "growth inhibition": "-2%"}, {"smiles": "NC(=S)N1N=C2c3ccccc3CC[C@H]2[C@@H]1c1ccc(Cl)cc1", "growth inhibition": "8%"}, {"smiles": "O=[N+]([O-])/C=C/c1cc2ccc3ccccc3c2[nH]1", "growth inhibition": "86% (active)"}, {"smiles": "O=C1C(=C2CCCC2)CCC1CN1CCCCC1", "note": "(configuration not stated)", "growth inhibition": "6%"}, {"smiles": "OC(CC(O)(C(F)(F)F)C(F)(F)F)c1ccc(C(O)CC(O)(C(F)(F)F)C(F)(F)F)cc1", "note": "(configuration not stated)", "growth inhibition": "41%"}, {"smiles": "COc1cc2c(cc1OC)[C@@H](Nc1ccc(C#N)cc1)C1COC(=O)[C@@H]1C2c1cc(OC)c(O)c(OC)c1", "note": "(some centres not stated)", "growth inhibition": "-8%"}, {"smiles": "NC(CCCCCCCCCCCCC(N)C(=O)c1ccccc1)C(=O)c1ccccc1", "note": "(configuration not stated)", "growth inhibition": "-9%"}, {"smiles": "CC1=C(C)C(=O)C2=C(OCCO2)C1=O", "growth inhibition": "-5%"}, {"smiles": "c1ccc(-c2cc(C3CO3)c3ccccc3n2)cc1", "note": "(configuration not stated)", "growth inhibition": "11%"}, {"smiles": "S=C1C(=Nc2ccccc2)N(c2ccccc2)/C(=N\\c2ccccn2)N1c1ccccc1", "growth inhibition": "-3%"}, {"smiles": "CCC(OC(C)=O)C1CC(C(C)C)CCC1C", "note": "(configuration not stated)", "growth inhibition": "2%"}, {"smiles": "CC(C)=CCc1c2c(c(O)c3c(=O)c(-c4ccc(O)c(O)c4)coc13)C=CC(C)(C)O2", "growth inhibition": "-4%"}, {"smiles": "O=C(NC(N1CCN(c2cc3c(cc2F)c(=O)c(C(=O)O)cn3C2CC2)CC1)(C(F)(F)F)C(F)(F)F)c1ccccc1", "growth inhibition": "-2%"}, {"smiles": "Fc1cc(F)c(F)c(S)c1F", "growth inhibition": "-34%"}, {"smiles": "COc1ccc2cc3c4cc5c(cc4cc[n+]3cc2c1OC)OCO5", "growth inhibition": "28%"}, {"smiles": "Nc1cc(Cl)ccc1Nc1ccccc1", "growth inhibition": "-39%"}, {"smiles": "O=C(/C(=C/c1ccc(O)cc1)c1ccccc1)c1ccccc1", "growth inhibition": "-33%"}, {"smiles": "O=Cc1ccccc1C=O", "growth inhibition": "-5%"}, {"smiles": "O=S(=O)(c1cccc(C(F)(F)F)c1)N1c2ccccc2-n2cccc2C1c1cccnc1", "note": "(configuration not stated)", "growth inhibition": "7%"}, {"smiles": "Nc1ccc2c(c1)C(=O)c1c(F)cccc1-2", "growth inhibition": "8%"}, {"smiles": "CN(C)/C(=N/C(=S)Nc1ccccc1)SCc1ccccc1", "growth inhibition": "-1%"}, {"smiles": "O=C1c2ccccc2-c2ccc(N=Cc3ccccc3)cc21", "growth inhibition": "-8%"}]}, {"test": "NCI Yeast Anticancer Drug Screen. Data for the rad18 strain (AID 177)", "settings": "S. cerevisiae rad18 mutant growth inhibition; at 11.0 µM; hits give high values", "outline": "as §1", "values": [{"smiles": "COc1ccc2nc3cccc([N+](=O)[O-])c3c(NCCNCCN(C)C)c2c1", "growth inhibition": "-4%"}, {"smiles": "c1ccc([P+](CCN2Cc3ccccc3C2)(c2ccccc2)c2ccccc2)cc1", "growth inhibition": "58%"}, {"smiles": "Cc1ccc(S(=O)(=O)NC(=O)C2C(=O)CC3(CCCCC3)CC2=O)cc1", "growth inhibition": "-16%"}, {"smiles": "NC(=S)N1N=C2c3ccccc3CC[C@H]2[C@@H]1c1ccc(Cl)cc1", "growth inhibition": "-9%"}, {"smiles": "O=[N+]([O-])/C=C/c1cc2ccc3ccccc3c2[nH]1", "growth inhibition": "90% (active)"}, {"smiles": "O=C1C(=C2CCCC2)CCC1CN1CCCCC1", "note": "(configuration not stated)", "growth inhibition": "27%"}, {"smiles": "OC(CC(O)(C(F)(F)F)C(F)(F)F)c1ccc(C(O)CC(O)(C(F)(F)F)C(F)(F)F)cc1", "note": "(configuration not stated)", "growth inhibition": "91% (active)"}, {"smiles": "COc1cc2c(cc1OC)[C@@H](Nc1ccc(C#N)cc1)C1COC(=O)[C@@H]1C2c1cc(OC)c(O)c(OC)c1", "note": "(some centres not stated)", "growth inhibition": "-5%"}, {"smiles": "NC(CCCCCCCCCCCCC(N)C(=O)c1ccccc1)C(=O)c1ccccc1", "note": "(configuration not stated)", "growth inhibition": "41%"}, {"smiles": "CC1=C(C)C(=O)C2=C(OCCO2)C1=O", "growth inhibition": "-4%"}, {"smiles": "c1ccc(-c2cc(C3CO3)c3ccccc3n2)cc1", "note": "(configuration not stated)", "growth inhibition": "53%"}, {"smiles": "S=C1C(=Nc2ccccc2)N(c2ccccc2)/C(=N\\c2ccccn2)N1c1ccccc1", "growth inhibition": "57%"}, {"smiles": "CCC(OC(C)=O)C1CC(C(C)C)CCC1C", "note": "(configuration not stated)", "growth inhibition": "4%"}, {"smiles": "CC(C)=CCc1c2c(c(O)c3c(=O)c(-c4ccc(O)c(O)c4)coc13)C=CC(C)(C)O2", "growth inhibition": "94% (active)"}, {"smiles": "O=C(NC(N1CCN(c2cc3c(cc2F)c(=O)c(C(=O)O)cn3C2CC2)CC1)(C(F)(F)F)C(F)(F)F)c1ccccc1", "growth inhibition": "-1%"}, {"smiles": "Fc1cc(F)c(F)c(S)c1F", "growth inhibition": "-12%"}, {"smiles": "COc1ccc2cc3c4cc5c(cc4cc[n+]3cc2c1OC)OCO5", "growth inhibition": "53%"}, {"smiles": "Nc1cc(Cl)ccc1Nc1ccccc1", "growth inhibition": "-24%"}, {"smiles": "O=C(/C(=C/c1ccc(O)cc1)c1ccccc1)c1ccccc1", "growth inhibition": "17%"}, {"smiles": "O=Cc1ccccc1C=O", "growth inhibition": "0%"}, {"smiles": "O=S(=O)(c1cccc(C(F)(F)F)c1)N1c2ccccc2-n2cccc2C1c1cccnc1", "note": "(configuration not stated)", "growth inhibition": "85% (active)"}, {"smiles": "Nc1ccc2c(c1)C(=O)c1c(F)cccc1-2", "growth inhibition": "31%"}, {"smiles": "CN(C)/C(=N/C(=S)Nc1ccccc1)SCc1ccccc1", "growth inhibition": "1%"}, {"smiles": "O=C1c2ccccc2-c2ccc(N=Cc3ccccc3)cc21", "growth inhibition": "-4%"}]}, {"test": "NCI Yeast Anticancer Drug Screen. Data for the rad18 strain (AID 177)", "settings": "S. cerevisiae rad18 mutant growth inhibition; at 33.0 µM; hits give high values", "outline": "as §1", "values": [{"smiles": "COc1ccc2nc3cccc([N+](=O)[O-])c3c(NCCNCCN(C)C)c2c1", "growth inhibition": "3%"}, {"smiles": "c1ccc([P+](CCN2Cc3ccccc3C2)(c2ccccc2)c2ccccc2)cc1", "growth inhibition": "74% (active)"}, {"smiles": "Cc1ccc(S(=O)(=O)NC(=O)C2C(=O)CC3(CCCCC3)CC2=O)cc1", "growth inhibition": "14%"}, {"smiles": "NC(=S)N1N=C2c3ccccc3CC[C@H]2[C@@H]1c1ccc(Cl)cc1", "growth inhibition": "45%"}, {"smiles": "O=[N+]([O-])/C=C/c1cc2ccc3ccccc3c2[nH]1", "growth inhibition": "92% (active)"}, {"smiles": "O=C1C(=C2CCCC2)CCC1CN1CCCCC1", "note": "(configuration not stated)", "growth inhibition": "81% (active)"}, {"smiles": "OC(CC(O)(C(F)(F)F)C(F)(F)F)c1ccc(C(O)CC(O)(C(F)(F)F)C(F)(F)F)cc1", "note": "(configuration not stated)", "growth inhibition": "98% (active)"}, {"smiles": "COc1cc2c(cc1OC)[C@@H](Nc1ccc(C#N)cc1)C1COC(=O)[C@@H]1C2c1cc(OC)c(O)c(OC)c1", "note": "(some centres not stated)", "growth inhibition": "13%"}, {"smiles": "NC(CCCCCCCCCCCCC(N)C(=O)c1ccccc1)C(=O)c1ccccc1", "note": "(configuration not stated)", "growth inhibition": "96% (active)"}, {"smiles": "CC1=C(C)C(=O)C2=C(OCCO2)C1=O", "growth inhibition": "6%"}, {"smiles": "c1ccc(-c2cc(C3CO3)c3ccccc3n2)cc1", "note": "(configuration not stated)", "growth inhibition": "89% (active)"}, {"smiles": "S=C1C(=Nc2ccccc2)N(c2ccccc2)/C(=N\\c2ccccn2)N1c1ccccc1", "growth inhibition": "99% (active)"}, {"smiles": "CCC(OC(C)=O)C1CC(C(C)C)CCC1C", "note": "(configuration not stated)", "growth inhibition": "11%"}, {"smiles": "CC(C)=CCc1c2c(c(O)c3c(=O)c(-c4ccc(O)c(O)c4)coc13)C=CC(C)(C)O2", "growth inhibition": "93% (active)"}, {"smiles": "O=C(NC(N1CCN(c2cc3c(cc2F)c(=O)c(C(=O)O)cn3C2CC2)CC1)(C(F)(F)F)C(F)(F)F)c1ccccc1", "growth inhibition": "20%"}, {"smiles": "Fc1cc(F)c(F)c(S)c1F", "growth inhibition": "48%"}, {"smiles": "COc1ccc2cc3c4cc5c(cc4cc[n+]3cc2c1OC)OCO5", "growth inhibition": "89% (active)"}, {"smiles": "Nc1cc(Cl)ccc1Nc1ccccc1", "growth inhibition": "-15%"}, {"smiles": "O=C(/C(=C/c1ccc(O)cc1)c1ccccc1)c1ccccc1", "growth inhibition": "98% (active)"}, {"smiles": "O=Cc1ccccc1C=O", "growth inhibition": "26%"}, {"smiles": "O=S(=O)(c1cccc(C(F)(F)F)c1)N1c2ccccc2-n2cccc2C1c1cccnc1", "note": "(configuration not stated)", "growth inhibition": "93% (active)"}, {"smiles": "Nc1ccc2c(c1)C(=O)c1c(F)cccc1-2", "growth inhibition": "72% (active)"}, {"smiles": "CN(C)/C(=N/C(=S)Nc1ccccc1)SCc1ccccc1", "growth inhibition": "16%"}, {"smiles": "O=C1c2ccccc2-c2ccc(N=Cc3ccccc3)cc21", "growth inhibition": "12%"}]}]}
